Assay results: PubChem BioAssay (NCATS)
Records with an inconclusive call do not appear. Activity calls are given as the source filed them. Calls follow the shape of the dose curve; as a rule, active = well fitted inhibition curve with a large enough effect; inconclusive = small, poorly fitted or top-dose-only effect; inactive = flat fitted curve, though single readings scatter.

Assay: qHTS to identify inhibitors of the type 1 interferon - major histocompatibility complex class I in skeletal muscle: primary screen against the NCATS Pharmaceutical Collection (AID 1347407);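 also: luminescence of HiBiT knocked into endogenous HLA-B as interferon-induced MHC class I level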
Conditions: human skeletal muscle cells, IFN-b-induced MHC-I HiBiT luminescence, 24 h; series mostly up to 45.9 µM
Procedure, shortened: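 Compounds […] were added to CRISPR-engineered HLA-B-HiBiT C25cl48 human myoblasts with 4.0 ng/ml IFN-beta. After 24 hrs at 37 C, cells were lysed and HiBiT luminescence measured.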

Structure (SMILES)	outcome
CCOc1ccc(C(=O)OCCN(CC)CC)cc1	inactive
CC(=O)NCc1c(I)c(NC(C)=O)c(I)c(C(=O)O)c1I	inactive
Nc1c2c(nc3c1CCC3)CCCC2	inactive
